Reference: PMC5700166
Substitutions are numbered along the chain they refer to.

What was measured:
Assay in all cases: protein-binding microarray (PBM); PBM: ~300 nM protein, 6 mM HEPES pH 7.8, 80 mM KCl, 0.5 mM EDTA, 0.5 mM EGTA, 6% glycerol, 35 ng/ul poly-dIdC, 1% milk, 1 h, room temperature; Ap Aiptasia and Nv Nematostella (sea anemones) / Co Capsaspora / Aq Amphimedon (sponge) / Dm Drosophila / Hu human; RHD is the Rel homology domain; high values mean tight binding
Conditions in all cases: dsDNA, one strand shown
GST-Ap-NF-kB RHD = biological target: T1, GST-Ap-NF-kB RHD (Exaiptasia pallida (Aiptasia), UniProt A0A913YAJ5 2-422)
T1 sequence: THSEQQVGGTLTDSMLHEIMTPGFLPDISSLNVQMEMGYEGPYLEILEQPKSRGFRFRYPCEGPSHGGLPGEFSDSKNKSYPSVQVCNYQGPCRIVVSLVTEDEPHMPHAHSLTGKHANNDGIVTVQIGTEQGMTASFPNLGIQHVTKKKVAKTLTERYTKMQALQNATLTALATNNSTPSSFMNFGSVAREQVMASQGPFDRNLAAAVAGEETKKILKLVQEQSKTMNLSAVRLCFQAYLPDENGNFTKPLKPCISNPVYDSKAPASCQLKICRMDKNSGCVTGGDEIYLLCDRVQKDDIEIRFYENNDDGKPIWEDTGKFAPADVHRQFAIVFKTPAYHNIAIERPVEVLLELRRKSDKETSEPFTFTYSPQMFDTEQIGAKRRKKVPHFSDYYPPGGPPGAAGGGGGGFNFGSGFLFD

[1] = biological target: T2, GST-Nv-NF-kB (Cys allele) (Nematostella vectensis, UniProt E5G601 2-411)
T2 sequence: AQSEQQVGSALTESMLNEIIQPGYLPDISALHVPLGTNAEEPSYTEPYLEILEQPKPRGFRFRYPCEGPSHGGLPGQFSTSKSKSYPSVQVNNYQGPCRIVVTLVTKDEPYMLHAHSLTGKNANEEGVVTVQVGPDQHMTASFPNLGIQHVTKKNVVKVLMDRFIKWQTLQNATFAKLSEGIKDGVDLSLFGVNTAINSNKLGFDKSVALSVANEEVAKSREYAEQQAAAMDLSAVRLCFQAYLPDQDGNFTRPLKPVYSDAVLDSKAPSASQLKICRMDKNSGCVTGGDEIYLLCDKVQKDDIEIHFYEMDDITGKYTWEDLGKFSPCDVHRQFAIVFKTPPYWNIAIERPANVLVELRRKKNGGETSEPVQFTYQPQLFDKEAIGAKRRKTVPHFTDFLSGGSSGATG

[2] = biological target: T3, GST-Nv-NF-kB (Ser allele) (Nematostella vectensis, UniProt A7UNT2 2-411)
T3 sequence: T2 sequence with Q21R, C66S, S207N, E215Q, V217A, E225K, A268E, D399E

GST-Co-NF-kB = biological target: T4, GST-Co-NF-kB (Capsaspora owczarzaki, UniProt F1ARL5 200-546)
T4 sequence: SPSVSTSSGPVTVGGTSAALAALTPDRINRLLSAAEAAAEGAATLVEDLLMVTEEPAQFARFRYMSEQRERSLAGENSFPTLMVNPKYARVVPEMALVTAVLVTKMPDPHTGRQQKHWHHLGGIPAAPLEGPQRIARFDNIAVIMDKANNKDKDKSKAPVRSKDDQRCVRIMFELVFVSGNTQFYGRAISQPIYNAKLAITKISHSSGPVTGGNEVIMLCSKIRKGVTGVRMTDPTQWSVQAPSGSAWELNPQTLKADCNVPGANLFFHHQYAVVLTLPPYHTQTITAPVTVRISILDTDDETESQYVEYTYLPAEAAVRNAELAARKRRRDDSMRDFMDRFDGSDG

GST-Dm-Relish = biological target: T5, GST-Dm-Relish (Drosophila melanogaster, UniProt Q94527 99-473)
T5 sequence: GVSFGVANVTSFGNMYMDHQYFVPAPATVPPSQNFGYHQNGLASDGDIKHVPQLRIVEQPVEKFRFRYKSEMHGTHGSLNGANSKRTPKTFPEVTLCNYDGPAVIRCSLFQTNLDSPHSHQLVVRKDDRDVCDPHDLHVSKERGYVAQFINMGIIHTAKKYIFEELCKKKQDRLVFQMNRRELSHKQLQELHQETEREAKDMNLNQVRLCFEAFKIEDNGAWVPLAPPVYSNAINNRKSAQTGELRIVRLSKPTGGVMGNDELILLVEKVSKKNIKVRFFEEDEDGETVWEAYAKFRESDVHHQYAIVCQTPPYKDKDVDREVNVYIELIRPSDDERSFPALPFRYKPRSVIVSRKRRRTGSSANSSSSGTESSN

GST-Aq-NF-kB = biological target: T6, GST-Aq-NF-kB (Amphimedon queenslandica, UniProt A9Y5G7 2-389)
T6 sequence: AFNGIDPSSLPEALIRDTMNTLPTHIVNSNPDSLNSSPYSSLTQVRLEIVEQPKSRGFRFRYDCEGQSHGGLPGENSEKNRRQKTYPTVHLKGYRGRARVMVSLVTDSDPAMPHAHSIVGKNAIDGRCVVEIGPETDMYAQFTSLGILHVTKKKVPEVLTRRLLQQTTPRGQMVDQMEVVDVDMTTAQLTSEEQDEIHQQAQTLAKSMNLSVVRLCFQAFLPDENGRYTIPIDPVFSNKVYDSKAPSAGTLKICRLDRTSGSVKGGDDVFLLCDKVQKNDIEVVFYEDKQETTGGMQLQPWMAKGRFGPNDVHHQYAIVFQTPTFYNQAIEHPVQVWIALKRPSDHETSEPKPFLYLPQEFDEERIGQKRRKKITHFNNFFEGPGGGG

GST-Hu-p50 = GST-Hu-p50 (Homo sapiens, UniProt P19838 7-356)
GST-Hu-p50, sequence (P19838 7-356): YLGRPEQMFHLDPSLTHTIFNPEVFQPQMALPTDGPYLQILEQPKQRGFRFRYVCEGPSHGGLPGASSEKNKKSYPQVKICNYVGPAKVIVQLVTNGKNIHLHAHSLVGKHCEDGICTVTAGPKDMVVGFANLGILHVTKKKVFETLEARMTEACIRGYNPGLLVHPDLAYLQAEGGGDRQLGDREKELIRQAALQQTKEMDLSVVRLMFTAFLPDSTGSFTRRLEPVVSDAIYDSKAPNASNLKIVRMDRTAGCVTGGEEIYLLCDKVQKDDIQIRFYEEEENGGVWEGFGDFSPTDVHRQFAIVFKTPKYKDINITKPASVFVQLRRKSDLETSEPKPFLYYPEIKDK

Sequence | binding signal (GST-Ap-NF-kB RHD) [z-score] | binding signal [1] [z-score] | binding signal [2] [z-score] | binding signal (GST-Co-NF-kB) [z-score] | binding signal (GST-Dm-Relish) [z-score] | binding signal (GST-Aq-NF-kB) [z-score] | binding signal (GST-Hu-p50) [z-score]
CCGATTAACATCAGGGAAGAACCTGATGTTAATCGGGTCTTGATTCGCTTGACGCTGCTG | 2.43 | 3.52 | 3.35 | 1.42 | 8.73 | 5.54 | 2.83
CCGATTAACATCAGAAGTTCCCCTGATGTTAATCGGGTCTTGATTCGCTTGACGCTGCTG | 7.97 | 8.26 | 8.1 | 7.36 | 8 | 7.04 | 5.84
CCGATTAACATCAGGCAGTCCCCTGATGTTAATCGGGTCTTGATTCGCTTGACGCTGCTG | 5.54 | 4.49 | 3.59 | 1.33 | 4.55 | 5.52 | 4.48
CCGATTAACATCAAAAAAGTCCCTGATGTTAATCGGGTCTTGATTCGCTTGACGCTGCTG | 8.8 | 11.6 | 11.5 | 2.41 | 9.77 | 8.92 | 7.77
CCGATTAACATCAGGGGTATTTATGATGTTAATCGGGTCTTGATTCGCTTGACGCTGCTG | 5.75 | 5.26 | 5.54 | 4.66 | 3.79 | 5.15 | 5.56
CCGATTAACATCACGGGGGATTATGATGTTAATCGGGTCTTGATTCGCTTGACGCTGCTG | 7.59 | 6.57 | 7 | 6.84 | 6.41 | 5.87 | 6.67
CCGATTAACATCAGGGGGTGGTATGATGTTAATCGGGTCTTGATTCGCTTGACGCTGCTG | 3.21 | 2.77 | 3.98 | 2.91 | 2.01 | 3.38 | 3.67
CCGATTAACATCAAATTTCCCCATGATGTTAATCGGGTCTTGATTCGCTTGACGCTGCTG | 7.86 | 9.05 | 10.8 | 9.42 | 4.87 | 7.31 | 6.68
CCGATTAACATCAATATCCCCCATGATGTTAATCGGGTCTTGATTCGCTTGACGCTGCTG | 6.62 | 4.94 | 5.43 | 6.5 | 3.73 | 4.55 | 5.2
